# Compounds with a hit are over-represented: about 1.2% of the library has one in this group of screens.
# Efflux pump inh = inhibitors of Candida efflux pumps in yeast, primary screen, S. cerevisiae, Nile Red, multiplex | hit rate 0.44% among 330,000 | inhibition, % at 10 µM | S. cerevisiae Candida pump triplex;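 active = plate passing quality check with inhibition over a set limit, or well fluorescence over plate mean plus 4 SD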;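 also: Nile Red retained in pooled yeast measured as flow cytometry median fluorescence; 0% = buffer negative control and 100% = Enniatin B positive control; higher means more Nile Red kept so more efflux inhibition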
# NCOA2 inhibitor = inhibition of GAL4-SRC2 driven luciferase reporter, primary screen, SRC2 inhibitor project, cell-based, luminescence; Nuclear receptor coactivator 2 (Homo sapiens), Q15596; HEK293 GAL4-SRC2 luciferase reporter; inhibition, % at 9 µM; hit rate 0.17% among 370,000;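 active = inhibition above the mean inhibition of all tested compounds plus 3 SD, set per campaign, cut at about 52% in these data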;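 also: 0% = DMSO treated cells and 100% = cells given Gossypol at 36 µM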
# NR5A2 inv ag = LRH-1 (NR5A2) inverse agonists, primary screen, cell-based, luminescence, HEK293T, StAR-luciferase reporter; LRH-1 transfected, 24 h; inhibition, % at 3.6 µM; hit rate 0.13% among 360,000; AID 602396, 2012;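 active = inhibition above the mean inhibition of all tested compounds plus 3 SD, cut at about 73% in these data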;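 also: 0% = DMSO wells and 100% = reporter-only cells lacking LRH-1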
# Target sequence (O00482 whole entry, looked up): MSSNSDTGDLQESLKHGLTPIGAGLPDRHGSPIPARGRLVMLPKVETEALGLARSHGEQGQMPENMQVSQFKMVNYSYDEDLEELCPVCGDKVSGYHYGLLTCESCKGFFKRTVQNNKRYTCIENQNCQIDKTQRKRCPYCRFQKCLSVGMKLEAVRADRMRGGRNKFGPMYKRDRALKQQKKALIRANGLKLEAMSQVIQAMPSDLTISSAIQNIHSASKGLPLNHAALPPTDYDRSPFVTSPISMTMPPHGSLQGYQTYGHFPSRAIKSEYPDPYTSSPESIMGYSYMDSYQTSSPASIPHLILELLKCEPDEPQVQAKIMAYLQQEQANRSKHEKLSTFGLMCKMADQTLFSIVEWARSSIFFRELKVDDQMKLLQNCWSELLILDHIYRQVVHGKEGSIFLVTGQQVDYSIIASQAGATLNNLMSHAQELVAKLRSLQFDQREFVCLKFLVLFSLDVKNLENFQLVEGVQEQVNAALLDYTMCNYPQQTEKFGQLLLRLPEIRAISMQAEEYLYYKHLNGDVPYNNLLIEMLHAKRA
# SRC1 inh = SRC1 coactivator transcriptional activity inhibitors, primary screen, cell-based, luminescence; Nuclear receptor coactivator 1 (Homo sapiens), Q15788; HEK293 GAL4-SRC1 luciferase reporter; inhibition, % at 3.6 µM; hit rate 0.12% among 360,000; AID 588354, 2011;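 active = inhibition above the campaign mean plus 3 SD, with each screening campaign given its own cutoff, cut at about 60% in these data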;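 also: 0% = DMSO treated cells and 100% = gossypol at 36 µM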
# COUP-TFII inh = NR2F2 transcriptional activity inhibitors, primary screen, cell-based, luciferase reporter, HEK293T, luminescence; inhibition, % at 8.6 µM; HEK293T NGFI-A luciferase reporter; hit rate 0.7% among 370,000; AID 686940, 2013;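 active = inhibition above a per-plate cutoff, mean inhibition of test wells between control levels plus 3 SD, cut at about 38% in these data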;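 also: cells cotransfected with COUP-TFII expression vector driving the NGFI-A reporter; 0% = median of COUP-TF2 test wells and 100% = reporter-only cells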
# NCOA3 inh = SRC3 coactivator transcriptional activity inhibitors, primary screen, cell-based, luminescence. hit rate 0.17% among 360,000. Nuclear receptor coactivator 3 (Homo sapiens), Q9Y6Q9. inhibition, % at 3.6 µM. HEK293 GAL4-SRC3 luciferase reporter. AID 588352, 2011;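 active = inhibition above a per-campaign cutoff, the mean of all compounds plus 3 SD, cut at about 60% in these data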;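 also: 0% = DMSO-treated cells and 100% = gossypol-treated cells at 36 µM; higher means less SRC3-driven luciferase light from the GAL4 reporter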
# Gal4-VP16 ctr = Gal4-VP16 luciferase reporter inhibitors, counter-screen for COUP-TFII antagonist project, cell-based, luminescence, HEK293 | shares compounds with COUP-TFII inh | inhibition, % at 8.5 µM | AID 687007, 2013 | hit rate 25% among 2,500; in the data active = inhibition above about 13%
# NR2F2 inh conf = NR2F2 transcriptional activity inhibitors, confirmation, cell-based, luciferase reporter, HEK293, triplicate | AID 687008, 2013 | shares compounds with COUP-TFII inh | HEK293 NGFI-A luciferase reporter, luminescence | hit rate 45% among 2,500 | inhibition, % at 8.5 µM;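 active = mean inhibition over three repeats above a set limit taken from the earlier primary screen, cut at about 38% in these data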;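 also: 100% = cells given the luciferase reporter alone without the COUP-TF2 vector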
# Starred values were filed as active, the others as inactive; nt = no result shown.
SMILES,Efflux pump inh,NCOA2 inhibitor,NR5A2 inv ag,SRC1 inh,COUP-TFII inh,NCOA3 inh,Gal4-VP16 ctr,NR2F2 inh conf
O=C1c2cccc(OCC(=O)N3CCCc4ccccc43)c2CCN1Cc1cccnc1,0,9,7,15,40*,23,7,20
COc1cccc(CNC(=O)CN(C)S(=O)(=O)c2ccc3c(c2)CC(C)N3C(C)=O)c1 (centres undefined),0,-5,9,10,14,-5,nt,nt
COc1cccc(CCN2CCC(CNS(=O)(=O)c3cc(-c4cc(C)no4)ccc3OC)CC2)c1,0,14,6,-8,37*,27,-11,8
O=C(O)/C=C\C(=O)Nc1ccccc1C(=O)NCc1ccccc1,0,-3,-5,-2,8,7,nt,nt
COc1ccc(/C(N)=N/OC(=O)Cc2cccs2)cc1,0,-54,-89,-86,-44,-68,nt,nt
O=C(Nc1ccc(COc2ccccc2)cc1)Oc1ccccc1N1CCOCC1,0,-1,5,-12,11,8,nt,nt
Nc1ccc(-c2cc3ccccc3c(=O)o2)cc1,-1,74*,-20,19,73*,26,42*,34
COC(=O)CC#C[C@H](C)[C@@H](NS(C)(=O)=O)C(C)(C)COCc1ccccc1,nt,-1,nt,nt,2,nt,nt,nt
O=C(NCc1cccnc1)c1ccc(-c2ccc(F)c(F)c2)c2ccoc12,nt,28,20,11,68*,-7,3,49*
Cc1csc2ncnc(NCCc3ccccn3)c12,0,8,34,30,68*,9,2,48*
CN(C(=O)OC(C)(C)C)c1ccc(-c2nc3ccccc3s2)cc1,nt,85*,85*,86*,97*,87*,87*,107*
Cc1ccc(OCCOc2ccc(Cl)cc2Cl)c([N+](=O)[O-])n1,0,-29,-47,-38,-7,-26,nt,nt
COc1ccc(C(C)=O)cc1CSc1nnc(Nc2ccccc2)s1,0,9,23,7,50*,38,3,36
COc1ccc(-c2nsc3c(N4CCCCC4C)ncnc23)cc1 (centres undefined),0,82*,86*,89*,97*,89*,88*,104*
CC1CCN(C2=NC(=O)/C(=C/c3ccccc3F)S2)CC1,0,54*,29,28,63*,44,-117,-46
COc1cc(CNCc2ccncc2)cc(Br)c1OCc1ccccc1F,0,24,30,8,46*,8,3,28
c1ccc2c(c1)Nc1cc3ccccc3cc1S2,0,-31,-24,-57,-34,-26,nt,nt
Cc1cccc(OCC(=O)Nc2ccc3c(c2)nc(CCN2CCN(c4ccccn4)CC2)n3C)c1,0,30,17,5,52*,9,2,36
COc1ccc(OCCCC(=O)OCC(=O)Nc2ccc(Cl)cn2)cc1,0,-36,13,-32,-22,-1,nt,nt
Cc1cc(/C=c2\sc3nc4ccccc4n3c2=O)c(C)n1-c1ccc(C(=O)O)cc1,nt,12,0,18,5,8,nt,nt
COc1ccc(/C=N/N2CCOCC2)cc1Cn1cc([N+](=O)[O-])cn1,0,-9,9,10,-12,4,nt,nt
COc1cc(C2CC(=O)c3c([nH]c(C(=O)OCCOC(C)C)c3C)C2)cc(OC)c1OC (centres undefined),0,23,42,21,76*,28,0,35
O=C(CCN1CCOCC1)c1ccc(N2CCCCC2)cc1,0,63*,32,11,60*,24,39*,40*
CCOc1cc(/C=N/N=C2/NC(=O)C(CC(=O)O)S2)ccc1OCc1ccc(Cl)cc1 (centres undefined),0,4,3,-4,0,-3,nt,nt
CCCCN(CC)Cc1ccc(CNC(=S)Nc2c(C)cc(C)cc2C)o1,0,23,3,-9,-6,5,nt,nt
SMILES,Efflux pump inh,NCOA2 inhibitor,NR5A2 inv ag,SRC1 inh,COUP-TFII inh,NCOA3 inh,Gal4-VP16 ctr,NR2F2 inh conf
Nn1c(SCC(=O)Nc2ccc(F)cc2F)nnc1-c1cccnc1,0,-41,-35,-10,-4,-35,nt,nt
CCCOc1ccc(N2CC(C(=O)Nc3ccccc3C(=O)NCc3ccco3)CC2=O)cc1 (centres undefined),0,4,-2,-2,2,8,nt,nt
CCOC(=O)C1(Cc2ccc(Cl)cc2)CCN(C(=O)c2sc(C)nc2C)CC1,0,24,-3,1,42*,20,10,26
Cc1cc(C2=NNC(=NC3CCCCC3)SC2)c(C)n1-c1c(C)n(C)n(-c2ccccc2)c1=O,0,-5,10,11,18,1,nt,nt
CC(C)(C)C(=O)OCOP(=O)(COCCn1cnc2c(N)ncnc21)OCOC(=O)C(C)(C)C,nt,8,nt,nt,-24,nt,nt,nt
O=C(COC(=O)c1ccc2ccccc2n1)c1ccc(F)cc1,0,-12,21,-8,0,24,nt,nt
COc1ccc(CCNS(=O)(=O)c2ccc3c(c2)OCCO3)cc1OC,0,8,4,-6,-6,19,nt,nt
N#Cc1ncc(-c2ccc3c(c2)OCCOCCOCCOCCOCCO3)nc1C#N,1,5,9,-4,-9,14,nt,nt
COc1ccc2[nH]c3c(NCCC4=CCCCC4)ncnc3c2c1,nt,-33,-79,-51,54*,-46,-137,21
Cc1nc2c(-c3ccc(F)cc3)cnn2c(N)c1-c1ccccc1,0,70*,63,70*,82*,71*,32*,82*
CCC(CC)c1nc(C(N)=O)c2[nH]c(=O)n(-c3ccc(OC)c(OC)c3)c2n1,0,-30,8,-23,-10,9,nt,nt
O=C(Nc1nccs1)c1cc2c(s1)CCCCC2,1,58*,-5,-11,42*,7,-55,-10
NC1=NC[C@H](Cc2ccc(O)cc2)N1CCc1cccc2ccccc12,0,2,9,-11,1,8,nt,nt
COc1cc(NC(=O)CCS(=O)(=O)c2ccc3nc(C)sc3c2)cc(OC)c1OC,0,9,9,7,-6,-9,nt,nt
